This is part of a sample that, as a whole, favours compounds with a hit. Of some 83,000 tested, about 20% had one in any assay.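 Treatment: one concentration, 48 hours, 96-well format. Scoring: percent growth, with anything below 10 considered active.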 Activity calls are given as the source filed them.
tested on: MDA-MB-468 breast; test: NCI-60 one-dose screen, 48 h (100 = growth as untreated, 0 = no growth, -100 = all killed); conditions: 10 µM unless noted

Row | Structure (SMILES) | growth
1 | CN(C)c1ccc(/C=c2\s/c(=C\C(=O)C(C)(C)C)[nH]c2=O)cc1 | 109% (inactive)
2 | CC(C)OC(=O)OCOP(=O)(OCOC(=O)OC(C)C)C1CCCN(O)C1=O (stereo not given) | 36.3% (inactive)
3 | COc1ccc(C(=O)/C=C/c2cc(-c3ccc(OC)c(OC)c3)n[nH]2)cc1OC | -71.6% (active)
4 | Fc1ccc([I+]c2ccc(F)cc2)cc1 | 30% (inactive)
5 | OCc1cccc(F)c1 | 68.9% (inactive)
6 | CCOC(=O)C1=C(c2ccccc2)N=C2SC=C(c3cccc([N+](=O)[O-])c3)N2C1c1ccc(O)cc1 (stereo not given) | 93.7% (inactive)
7 | COc1cc(C2CC(c3ccc(C)cc3)=NN2C(C)=O)ccc1Oc1ccnc2cc(Cl)ccc12 (stereo not given) | 78.6% (inactive)
8 | Cn1cc(-c2ccc3c(Nc4cccc(NC(=O)Nc5cccc(F)c5)c4)ncnc3c2)cn1 | 3.69% (active)
9 | CC1(c2ccccc2)CO1 (stereo not given) | 110% (inactive)
10 | COCCOc1ccc(-c2nc3ccc(-c4nc5ccc(N6CCN(C)CC6)cc5[nH]4)cc3[nH]2)cc1 | -22.5% (active)
11 | Fc1ccc(-c2cn3c(nc4ccccc43)c(-c3ccccc3)n2)cc1 | 82.8% (inactive)
12 | CC(=O)c1ccc(NCn2nc(-c3ccc(Cl)cc3)oc2=S)cc1 | 100% (inactive)
13 | CC(C)=CCCC(C)c1ccc(C)c2c1OCN(CCCCCO)C2 (stereo not given) | 90% (inactive)
14 | CCn1c(SCCc2ccccc2)nnc1-c1nn(-c2ccc(Cl)cc2Cl)c(-c2ccc(Cl)cc2)c1C | 45.9% (inactive)
15 | CC1(C)OC(=O)C(c2ccsc2)C(=O)O1 | 114% (inactive)
16 | C=CN(C(=O)N1CCN(c2cc3c(cc2F)c(=O)c(C(=O)O)cn3C2CC2)CC1)c1nc(-c2ccc(Cl)cc2)cs1 | 76.3% (inactive)
17 | O=C1c2cccnc2-c2nccc3c2c1nc1cc(Br)ccc13 | -54.6% (active)
18 | O=C(Nc1ccncc1)C(=O)c1cn(S(=O)(=O)c2ccc(F)cc2)c2ccccc12 | 14.9% (inactive)
19 | O=C(/C=C/c1ccc(F)cc1)Nc1ncc(Cc2ccc(F)cc2)s1 | 8.11% (active)
20 | CNC(=O)c1cc(Oc2ccc3nc(NC(=O)c4cc(C(F)(F)F)cc(C(F)(F)F)c4)sc3c2)ccn1 | 23% (inactive)

Row | Structure (SMILES) | growth
21 | O=C1CCCCC1(c1ccccc1)c1ccccc1 | 98.4% (inactive)
22 | C#Cc1cccc(Nc2ncnc3ccc(NC(=O)c4ccccc4)cc23)c1 | -28.5% (active)
23 | CNC(=O)c1cc(-c2ccc(NC(=S)Nc3cccc(C(F)(F)F)c3)cc2)nc2cccnc12 | 47.9% (inactive)
24 | Cc1cc(-c2nnc(/C=C/c3ccc4c(c3)OCO4)o2)n[nH]1 | 54% (inactive)
25 | C#CC(=O)N(c1ccc(OC)cc1OC)C(C(=O)NCC(=O)OCC)c1cccs1 (stereo not given) | 20.2% (inactive)
26 | COc1ccc(Nc2ncnc3c2c(SC)nn3-c2ccccc2)cc1 | 69.2% (inactive)
27 | COc1ccc(C(=O)/C=C/C23c4ccccc4C(c4ccccc42)C2C(=O)NC(=O)C23)cc1 (stereo not given) | 98.7% (inactive)
28 | Oc1ccc(-c2nnc(SCc3ccc(O)c4ncccc34)o2)cc1 | 10.8% (inactive)
29 | CN1CCN(c2ccc3nc4c(nc3c2C(F)(F)F)C(=O)c2ncccc2C4=O)CC1 | -62.4% (active)
30 | CCCCCCCO | 96.4% (inactive)
31 | Cc1ccc(OCCOCCOCCOCCOc2ccc(C)n(O)c2=S)c(=S)n1O | -13.8% (active)
32 | COc1ccc2[nH]c(C(=O)OCc3ccc4cccc(O)c4n3)cc2c1 | -70.8% (active)
33 | COc1ccc(C2=NN(c3ccc(S(N)(=O)=O)cc3)C(c3ccc(Cl)cc3)C2)c(O)c1 (stereo not given) | 61.7% (inactive)
34 | O=c1[nH]c(-c2ccccn2)nc2sc3c(c12)CCCCC3 | 50% (inactive)
35 | OCCOc1c(Cl)cc(Cl)cc1Cl | 127% (inactive)
36 | Nc1nc(NC(=O)Nc2ccc(C(=O)O)cc2)nn1-c1ccc(S(N)(=O)=O)cc1 | 91.6% (inactive)
37 | COc1ccc(Nn2c(SCC(=O)Nc3nc(-c4ccc(Cl)cc4)cs3)nc(C)c2C)cc1 | 26.2% (inactive)
38 | CC(=O)N(C)c1ccc([N+](=O)[O-])cc1 | 101% (inactive)
39 | NS(=O)(=O)c1ccc(-n2ncc3c(=O)[nH]c(CN4CCN(c5cc6c(cc5F)c(=O)c(C(=O)O)cn6C5CC5)CC4)nc32)cc1 | 95.4% (inactive)
40 | CCN(CC)CC#CCOC(=O)[C@]1(C)CCC[C@]2(C)c3ccc(C(C)C)cc3CC[C@@H]12 | 65.3% (inactive)
